# The whole screen tested about 2,700 compounds, of which about 160 (5.9%) showed an effect of 50% or more. The full list was thinned out, with strong results kept by preference.
# Target: Nonstructural protein 3 (Zika virus) (UniProt A0A024AXB9)
# [1] = PRVABC59, Concentration 50.0 uM, Number of replicates 1.0
# Sequence of Nonstructural protein 3 (Zika virus) (A0A024AXB9 as listed by the source): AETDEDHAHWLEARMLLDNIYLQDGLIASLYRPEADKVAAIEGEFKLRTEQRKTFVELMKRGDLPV
smiles,measurement,setting,value
NCc1cccc(NC(=O)c2cccc(NC(=O)OCc3ccccc3)n2)c1,inhibition,"PRVABC59, Concentration 49.5 uM, Number of replicates 2.0, Standard deviation 2.909357334669415 %",5.59%
same,inhibition,"PRVABC59, Concentration 99.01 uM, Number of replicates 2.0, Standard deviation 2.139765153167162 %",18.9%
same,inhibition,"PRVABC59, Concentration 198.0 uM, Number of replicates 2.0, Standard deviation 5.981167842462736 %",37.7%
NCc1cccc(NC(=O)[C@H]2CCCN(C(=O)OCc3ccccc3)C2)c1,inhibition,"PRVABC59, Concentration 49.5 uM, Number of replicates 2.0, Standard deviation 2.781365363643047 %",3.4%
same,inhibition,"PRVABC59, Concentration 99.01 uM, Number of replicates 2.0, Standard deviation 2.023258788415892 %",8.89%
same,inhibition,"PRVABC59, Concentration 198.0 uM, Number of replicates 2.0, Standard deviation 2.4646681276670943 %",18.5%
NCc1cccc(NC(=O)[C@H]2COC3(CCOCC3)N2C(=O)OCc2ccccc2)c1,inhibition,"PRVABC59, Concentration 49.5 uM, Number of replicates 2.0, Standard deviation 0.9938813563000084 %",5.38%
same,inhibition,"PRVABC59, Concentration 99.01 uM, Number of replicates 2.0, Standard deviation 1.914429893589366 %",19%
same,inhibition,"PRVABC59, Concentration 198.0 uM, Number of replicates 2.0, Standard deviation 1.323095447640423 %",40.3%
NCc1cccc(NC(=O)[C@@H](Cc2c[nH]c3ccccc23)NC(=O)OCc2ccccc2)c1,inhibition,"PRVABC59, Concentration 49.5 uM, Number of replicates 2.0, Standard deviation 3.967037724259516 %",6.59%
same,inhibition,"PRVABC59, Concentration 99.01 uM, Number of replicates 2.0, Standard deviation 5.155513103183051 %",30%
same,inhibition,"PRVABC59, Concentration 198.0 uM, Number of replicates 2.0, Standard deviation 1.4247172313715861 %",61.6%
NCc1cccc(NC(=O)[C@@H](NC(=O)OCc2ccccc2)C(C2CCC2)C2CCC2)c1,inhibition,"PRVABC59, Concentration 49.5 uM, Number of replicates 2.0, Standard deviation 1.6304646588102472 %",8.82%
same,inhibition,"PRVABC59, Concentration 99.01 uM, Number of replicates 2.0, Standard deviation 1.5618151976061267 %",76.8%
same,inhibition,"PRVABC59, Concentration 198.0 uM, Number of replicates 2.0, Standard deviation 0.10609407012035098 %",99.1%
COc1cc(COc2cccnc2F)nc(N2CCNCC2)n1,inhibition,"PRVABC59, Concentration 49.5 uM, Number of replicates 2.0, Standard deviation 3.471530038958882 %",9.4%
same,inhibition,"PRVABC59, Concentration 99.01 uM, Number of replicates 2.0, Standard deviation 1.2510762616041597 %",17.8%
same,inhibition,"PRVABC59, Concentration 198.0 uM, Number of replicates 2.0, Standard deviation 5.474495288404173 %",24.4%
CC[C@H]1CCN(c2nccn(CC)c2=O)C1,inhibition,"PRVABC59, Concentration 49.5 uM, Number of replicates 2.0, Standard deviation 1.4176871370399688 %",4.12%
same,inhibition,"PRVABC59, Concentration 99.01 uM, Number of replicates 2.0, Standard deviation 1.8963080974288338 %",10.6%
same,inhibition,"PRVABC59, Concentration 198.0 uM, Number of replicates 2.0, Standard deviation 0.25647537430637324 %",21.7%
CCn1ccnc(N2C[C@@H](O)[C@H](c3c[nH]c4ccccc34)C2)c1=O,inhibition,"PRVABC59, Concentration 49.5 uM, Number of replicates 2.0, Standard deviation 0.5666151507099095 %",7.52%
same,inhibition,"PRVABC59, Concentration 99.01 uM, Number of replicates 2.0, Standard deviation 0.06434104176194275 %",18.6%
same,inhibition,"PRVABC59, Concentration 198.0 uM, Number of replicates 2.0, Standard deviation 0.18264623400765803 %",34.5%
Nc1nc(CN2CCNCC2)nc2ccccc12,inhibition,"PRVABC59, Concentration 99.9 uM, Number of replicates 2.0, Standard deviation 4.738718872161362 %",-7.53%
c1ccc2c([C@H]3CCN(CC[C@H]4CCCO4)C3)c[nH]c2c1,inhibition,"PRVABC59, Concentration 49.5 uM, Number of replicates 2.0, Standard deviation 2.014848974851422 %",6.42%
same,inhibition,"PRVABC59, Concentration 99.01 uM, Number of replicates 2.0, Standard deviation 1.491910771840746 %",12.4%
same,inhibition,"PRVABC59, Concentration 198.0 uM, Number of replicates 2.0, Standard deviation 1.9789597532326375 %",21.4%
O=C(O)c1cccc(NC(=O)c2cccc(OCc3c(Cl)cccc3Cl)c2)c1,inhibition,"PRVABC59, Concentration 49.5 uM, Number of replicates 2.0, Standard deviation 0.05325743212794187 %",8.22%
same,inhibition,"PRVABC59, Concentration 99.01 uM, Number of replicates 2.0, Standard deviation 0.43176580313712193 %",15.3%
same,inhibition,"PRVABC59, Concentration 198.0 uM, Number of replicates 2.0, Standard deviation 0.7170736679224038 %",28.4%
N=C(N)NCCC[C@H](NC(=O)[C@H](Cc1ccc(CN)cc1)NC(=O)c1ccccc1)B(O)O,inhibition,"PRVABC59, Concentration 10.0 uM, Number of replicates 3.0, Standard deviation 0.04927937550217375 %",100%
same,inhibition,"PRVABC59, Concentration 49.5 uM, Number of replicates 2.0, Standard deviation 0.010099059252786384 %",99.8%
same,inhibition,"PRVABC59, Concentration 49.5 uM, Number of replicates 2.0, Standard deviation 0.01807256864147136 %",99.7%
same,inhibition,"PRVABC59, Concentration 49.5 uM, Number of replicates 2.0, Standard deviation 0.060713041042124986 %",99.8%
same,inhibition,"PRVABC59, Concentration 49.5 uM, Number of replicates 2.0, Standard deviation 0.06905879139685818 %",99.8%
same,inhibition,"PRVABC59, Concentration 49.5 uM, Number of replicates 2.0, Standard deviation 0.08298276144570521 %",99.9%
same,inhibition,"PRVABC59, Concentration 49.5 uM, Number of replicates 2.0, Standard deviation 0.10271153264626066 %",99.3%
same,inhibition,"PRVABC59, Concentration 49.5 uM, Number of replicates 2.0, Standard deviation 0.1066443393745092 %",99.6%
same,inhibition,"PRVABC59, Concentration 49.95 uM, Number of replicates 2.0, Standard deviation 0.961660259200824 %",101%
same,inhibition,"PRVABC59, Concentration 99.01 uM, Number of replicates 2.0, Standard deviation 0.020192723708963373 %",99.9%
same,inhibition,"PRVABC59, Concentration 99.01 uM, Number of replicates 2.0, Standard deviation 0.05005292294196158 %",99.7%
same,inhibition,"PRVABC59, Concentration 99.01 uM, Number of replicates 2.0, Standard deviation 0.0511966198231532 %",99.7%
same,inhibition,"PRVABC59, Concentration 99.01 uM, Number of replicates 2.0, Standard deviation 0.06657179015992734 %",99.4%
same,inhibition,"PRVABC59, Concentration 99.01 uM, Number of replicates 2.0, Standard deviation 0.07055854485426984 %",99.9%
same,inhibition,"PRVABC59, Concentration 99.01 uM, Number of replicates 2.0, Standard deviation 0.0908591644954211 %",99.8%
same,inhibition,"PRVABC59, Concentration 99.01 uM, Number of replicates 2.0, Standard deviation 0.09853596007058937 %",100%
same,inhibition,"PRVABC59, Concentration 99.9 uM, Number of replicates 2.0, Standard deviation 0.9426813647289743 %",101%
same,inhibition,"PRVABC59, Concentration 198.0 uM, Number of replicates 2.0, Standard deviation 0.016157415845136337 %",99.7%
same,inhibition,"PRVABC59, Concentration 198.0 uM, Number of replicates 2.0, Standard deviation 0.0195885064887112 %",99.5%
same,inhibition,"PRVABC59, Concentration 198.0 uM, Number of replicates 2.0, Standard deviation 0.04517602680706901 %",99.6%
same,inhibition,"PRVABC59, Concentration 198.0 uM, Number of replicates 2.0, Standard deviation 0.06178660556739447 %",99.7%
same,inhibition,"PRVABC59, Concentration 198.0 uM, Number of replicates 2.0, Standard deviation 0.09594645769808005 %",99.7%
same,inhibition,"PRVABC59, Concentration 198.0 uM, Number of replicates 2.0, Standard deviation 0.10841922745899998 %",99.2%
same,inhibition,"PRVABC59, Concentration 198.0 uM, Number of replicates 2.0, Standard deviation 0.1903446087692639 %",99.7%
NCc1ccc(C[C@H](NC(=O)c2ccccc2)C(=O)N2CCCCC2)cc1,inhibition,"PRVABC59, Concentration 49.5 uM, Number of replicates 2.0, Standard deviation 1.7023364994641166 %",7.06%
same,inhibition,"PRVABC59, Concentration 99.01 uM, Number of replicates 2.0, Standard deviation 1.0175975565444826 %",12.7%
same,inhibition,"PRVABC59, Concentration 198.0 uM, Number of replicates 2.0, Standard deviation 2.6267332126099125 %",22%
NCc1ccc(C[C@H](NC(=O)c2ccccc2)C(=O)Nc2cccc(CN)c2)cc1,inhibition,"PRVABC59, Concentration 49.5 uM, Number of replicates 2.0, Standard deviation 1.4806761079016821 %",29.4%
same,inhibition,"PRVABC59, Concentration 99.01 uM, Number of replicates 2.0, Standard deviation 0.13484294125181392 %",48.1%
same,inhibition,"PRVABC59, Concentration 198.0 uM, Number of replicates 2.0, Standard deviation 0.4356460105984289 %",65.1%
O=Cc1ccc(N2CCC(C(=O)N3CCN(CCc4ccccc4)CC3)CC2)cc1,inhibition,[1],37.9%
O=C(/C=C/c1ccccc1)C(=O)N1CCN(CCc2ccccc2)CC1,inhibition,"PRVABC59, Concentration 49.5 uM, Number of replicates 2.0, Standard deviation 0.08274041706676757 %",1.32%
same,inhibition,"PRVABC59, Concentration 99.01 uM, Number of replicates 2.0, Standard deviation 0.30038362391023454 %",6.15%
same,inhibition,"PRVABC59, Concentration 198.0 uM, Number of replicates 2.0, Standard deviation 0.5414096494264544 %",13.3%
same,inhibition,"PRVABC59, Concentration 200.0 uM, Number of replicates 1.0",96.2%
Nc1ccc(/C=C/C(=O)C(=O)N2CCN(CCc3ccccc3)CC2)cc1,inhibition,"PRVABC59, Concentration 49.5 uM, Number of replicates 2.0, Standard deviation 1.009989544626084 %",23.1%
same,inhibition,"PRVABC59, Concentration 99.01 uM, Number of replicates 2.0, Standard deviation 0.19781370467497048 %",38.5%
same,inhibition,"PRVABC59, Concentration 198.0 uM, Number of replicates 2.0, Standard deviation 0.599146111439346 %",56%
OCCOc1cc(COc2cccnc2F)nc(N2CCNCC2)n1,inhibition,"PRVABC59, Concentration 49.5 uM, Number of replicates 2.0, Standard deviation 1.0649598246775087 %",10.8%
same,inhibition,"PRVABC59, Concentration 99.01 uM, Number of replicates 2.0, Standard deviation 1.1158273619074888 %",21.6%
same,inhibition,"PRVABC59, Concentration 198.0 uM, Number of replicates 2.0, Standard deviation 0.21003831379185828 %",36.7%
NC(=O)c1cn(C[C@H]2CCCN2c2ccnc3ccccc23)nn1,inhibition,"PRVABC59, Concentration 49.5 uM, Number of replicates 2.0, Standard deviation 1.7032876695413104 %",13.6%
same,inhibition,"PRVABC59, Concentration 99.01 uM, Number of replicates 2.0, Standard deviation 1.9821170579482856 %",21.5%
same,inhibition,"PRVABC59, Concentration 198.0 uM, Number of replicates 2.0, Standard deviation 3.129764278957135 %",35.6%
O=Cc1ccc(N2CCC(C(=O)N3CCC(CCN4CCCC4)CC3)CC2)cc1,inhibition,[1],40.2%
O=Cc1ccc(N2CCC(C(=O)N3CCN(c4ccc([N+](=O)[O-])cc4C(F)(F)F)CC3)CC2)cc1,inhibition,[1],51.4%
CS(=O)(=O)c1ccc(N2CCN(C(=O)C3CCN(c4ccc(C=O)cc4)CC3)CC2)c([N+](=O)[O-])c1,inhibition,[1],38.3%

# — ChEMBL document CHEMBL5606458, “ASAP - ZIKV NS2B-NS3 protease fluorescence single point” (2024)
